The list shows a part of the results. No count for the full screen is at hand.
Target: furin, P09958
Test: furin cleavage Z-score vs untreated control; higher = more cleavage, active = 3.5 or more, inactive = 1 or less, 8 variable residues between constant flanks
Method in brief: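 Purified furin digested bead-held 8-mer peptide–cDNA fusions at 1:10 enzyme:substrate in 0.01 ml of 50 mM HEPES pH 7.5 with CaCl2 and NaCl for 7.5, 15 or 30 min. The cleavage Z-score compares sequencing counts of released DNA with furin-free reactions on a log scale, with lowess adjustment and median absolute deviation scaling.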

Chain of furin, P09958 (P09958 whole entry): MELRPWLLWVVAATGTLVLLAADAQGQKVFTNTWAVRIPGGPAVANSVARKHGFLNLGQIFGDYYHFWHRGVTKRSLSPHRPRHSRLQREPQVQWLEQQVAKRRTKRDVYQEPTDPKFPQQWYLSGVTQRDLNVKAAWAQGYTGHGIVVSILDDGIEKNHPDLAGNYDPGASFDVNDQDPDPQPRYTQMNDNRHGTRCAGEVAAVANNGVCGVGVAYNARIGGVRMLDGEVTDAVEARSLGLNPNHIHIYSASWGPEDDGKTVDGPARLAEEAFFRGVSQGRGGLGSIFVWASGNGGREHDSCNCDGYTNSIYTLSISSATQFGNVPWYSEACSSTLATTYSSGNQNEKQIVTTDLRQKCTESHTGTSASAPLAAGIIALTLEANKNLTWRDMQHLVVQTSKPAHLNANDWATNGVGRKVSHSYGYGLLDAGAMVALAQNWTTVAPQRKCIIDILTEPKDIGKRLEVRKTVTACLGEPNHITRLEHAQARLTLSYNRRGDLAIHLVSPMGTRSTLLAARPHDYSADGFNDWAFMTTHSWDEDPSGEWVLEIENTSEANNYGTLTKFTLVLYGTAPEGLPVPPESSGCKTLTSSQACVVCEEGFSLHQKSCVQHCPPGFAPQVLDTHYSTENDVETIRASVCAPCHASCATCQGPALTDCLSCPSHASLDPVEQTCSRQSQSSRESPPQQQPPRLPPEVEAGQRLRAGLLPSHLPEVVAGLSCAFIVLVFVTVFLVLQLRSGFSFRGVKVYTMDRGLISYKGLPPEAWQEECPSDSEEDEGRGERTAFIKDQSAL

## CAMEECSQHIAGNASASA [HC1764]
7.5 min
  furin cleavage Z-score: -0.598 (inactive)
15 min
  furin cleavage Z-score: 0.0833 (inactive)
30 min
  furin cleavage Z-score: 0.396 (inactive)

## CAMRSPVFTDAGNASASA [HC763]
7.5 min
  furin cleavage Z-score: 0.639 (inactive)
15 min
  furin cleavage Z-score: -0.615 (inactive)
30 min
  furin cleavage Z-score: -0.411 (inactive)

## CAFDVVCCSMAGNASASA [HC2107]
7.5 min
  furin cleavage Z-score: -0.364 (inactive)
15 min
  furin cleavage Z-score: 0.607 (inactive)
30 min
  furin cleavage Z-score: -0.057 (inactive)

## CAGERPSGMFAGNASASA [HC913]
7.5 min
  furin cleavage Z-score: 1.14
15 min
  furin cleavage Z-score: -1.35 (inactive)
30 min
  furin cleavage Z-score: -0.577 (inactive)

## CATTPCSLSWAGNASASA [HC1885]
7.5 min
  furin cleavage Z-score: 1.37
15 min
  furin cleavage Z-score: 1.04
30 min
  furin cleavage Z-score: 0.14 (inactive)

## CARPIRSRRAAGNASASA [FS-1563]
7.5 min
  furin cleavage Z-score: 11.5 (active)
15 min
  furin cleavage Z-score: 11.2 (active)
30 min
  furin cleavage Z-score: 9.54 (active)

## CARGRRSRRAAGNASASA [FS-1062]
7.5 min
  furin cleavage Z-score: 5.6 (active)
15 min
  furin cleavage Z-score: 4.73 (active)
30 min
  furin cleavage Z-score: 4.94 (active)

## CARGRRQPIPAGNASASA [HC190]
7.5 min
  furin cleavage Z-score: 0.155 (inactive)
15 min
  furin cleavage Z-score: -0.409 (inactive)
30 min
  furin cleavage Z-score: -0.134 (inactive)

## CARGRRSHDPAGNASASA [FS-2674]
7.5 min
  furin cleavage Z-score: 0.899 (inactive)
15 min
  furin cleavage Z-score: 3.42
30 min
  furin cleavage Z-score: 3.55 (active)

## CARGRRGMKDAGNASASA [FS-2394]
7.5 min
  furin cleavage Z-score: 0.884 (inactive)
15 min
  furin cleavage Z-score: 1.5
30 min
  furin cleavage Z-score: 2.14

## CARGRRQKQNAGNASASA [FS-2418]
7.5 min
  furin cleavage Z-score: 0.749 (inactive)
15 min
  furin cleavage Z-score: 0.513 (inactive)
30 min
  furin cleavage Z-score: 0.917 (inactive)

## CACPAGHAVGAGNASASA [HC746]
7.5 min
  furin cleavage Z-score: -0.805 (inactive)
15 min
  furin cleavage Z-score: -1.77 (inactive)
30 min
  furin cleavage Z-score: 0.00889 (inactive)

## CAPLGNWFGCAGNASASA [HC433]
7.5 min
  furin cleavage Z-score: 1.65
15 min
  furin cleavage Z-score: 0.567 (inactive)
30 min
  furin cleavage Z-score: 1.54

## CAHSSRLKRLAGNASASA [FS-1011]
7.5 min
  furin cleavage Z-score: 6.44 (active)
15 min
  furin cleavage Z-score: 7.96 (active)
30 min
  furin cleavage Z-score: 7.66 (active)

## CAIKSLTERLAGNASASA [HC1497]
7.5 min
  furin cleavage Z-score: -0.222 (inactive)
15 min
  furin cleavage Z-score: -0.416 (inactive)
30 min
  furin cleavage Z-score: -0.246 (inactive)

## CAVKSRLKRLAGNASASA [FS-890]
7.5 min
  furin cleavage Z-score: 9.42 (active)
15 min
  furin cleavage Z-score: 12 (active)
30 min
  furin cleavage Z-score: 9.55 (active)

## CADGMEECSQAGNASASA [HC1816]
7.5 min
  furin cleavage Z-score: -0.375 (inactive)
15 min
  furin cleavage Z-score: 0.927 (inactive)
30 min
  furin cleavage Z-score: 0.477 (inactive)

## CAMSECSQHLAGNASASA [HC1697]
7.5 min
  furin cleavage Z-score: 0.222 (inactive)
15 min
  furin cleavage Z-score: 0.351 (inactive)
30 min
  furin cleavage Z-score: 1.22

## CAMEECSCHLAGNASASA [HC1740]
7.5 min
  furin cleavage Z-score: 0.898 (inactive)
15 min
  furin cleavage Z-score: -0.945 (inactive)
30 min
  furin cleavage Z-score: 0.106 (inactive)

## CALDSFDPLVAGNASASA [HC1287]
7.5 min
  furin cleavage Z-score: 0.861 (inactive)
15 min
  furin cleavage Z-score: 0.184 (inactive)
30 min
  furin cleavage Z-score: 1.88

## CALEGEPGDPAGNASASA [HC1356]
7.5 min
  furin cleavage Z-score: -0.565 (inactive)
15 min
  furin cleavage Z-score: 0.288 (inactive)
30 min
  furin cleavage Z-score: 0.927 (inactive)

## CAGSIRKKRFAGNASASA [FS-1457]
7.5 min
  furin cleavage Z-score: 6.25 (active)
15 min
  furin cleavage Z-score: 7.01 (active)
30 min
  furin cleavage Z-score: 6.64 (active)

## CAKMRRKKRFAGNASASA [FS-1459]
7.5 min
  furin cleavage Z-score: 7.33 (active)
15 min
  furin cleavage Z-score: 9.76 (active)
30 min
  furin cleavage Z-score: 8.97 (active)

## CALNEIKKRFAGNASASA [FS-352]
7.5 min
  furin cleavage Z-score: 0.841 (inactive)
15 min
  furin cleavage Z-score: -1.42 (inactive)
30 min
  furin cleavage Z-score: -0.561 (inactive)

## CAYKRYISWCAGNASASA [HC578]
7.5 min
  furin cleavage Z-score: 0.0156 (inactive)
15 min
  furin cleavage Z-score: 0.474 (inactive)
30 min
  furin cleavage Z-score: 1.13

## CANLKCPCQVAGNASASA [HC1215]
7.5 min
  furin cleavage Z-score: -0.928 (inactive)
15 min
  furin cleavage Z-score: -0.942 (inactive)
30 min
  furin cleavage Z-score: -0.8 (inactive)

## CASQFRSKRSAGNASASA [FS-1085]
7.5 min
  furin cleavage Z-score: 9.98 (active)
15 min
  furin cleavage Z-score: 9.45 (active)
30 min
  furin cleavage Z-score: 7.11 (active)

## CASQQRQYRSAGNASASA [FS-564]
7.5 min
  furin cleavage Z-score: 2.45
15 min
  furin cleavage Z-score: 5.55 (active)
30 min
  furin cleavage Z-score: 5.41 (active)

## CASSTRSKRSAGNASASA [FS-874]
7.5 min
  furin cleavage Z-score: 11.9 (active)
15 min
  furin cleavage Z-score: 11.3 (active)
30 min
  furin cleavage Z-score: 10 (active)

## CAFWVRSKRSAGNASASA [FS-590]
7.5 min
  furin cleavage Z-score: 9.47 (active)
15 min
  furin cleavage Z-score: 8.07 (active)
30 min
  furin cleavage Z-score: 7.6 (active)

## CAMSTWSKRSAGNASASA [FS-464]
7.5 min
  furin cleavage Z-score: 0.45 (inactive)
15 min
  furin cleavage Z-score: 1.32
30 min
  furin cleavage Z-score: 1.43

## CAASLAGTHGAGNASASA [HC539]
7.5 min
  furin cleavage Z-score: 0.00941 (inactive)
15 min
  furin cleavage Z-score: 3.06
30 min
  furin cleavage Z-score: 1.2

## CADTPCSAHLAGNASASA [HC2471]
7.5 min
  furin cleavage Z-score: -1.99 (inactive)
15 min
  furin cleavage Z-score: -1.52 (inactive)
30 min
  furin cleavage Z-score: -0.796 (inactive)

## CALLLTTTQWAGNASASA [HC493]
7.5 min
  furin cleavage Z-score: -0.815 (inactive)
15 min
  furin cleavage Z-score: -0.0284 (inactive)
30 min
  furin cleavage Z-score: 0.00617 (inactive)

## CATTPCSGSIAGNASASA [HC1924]
7.5 min
  furin cleavage Z-score: -0.658 (inactive)
15 min
  furin cleavage Z-score: -0.276 (inactive)
30 min
  furin cleavage Z-score: -1.61 (inactive)

## CAEVPCHMPSAGNASASA [HC2366]
7.5 min
  furin cleavage Z-score: 0.437 (inactive)
15 min
  furin cleavage Z-score: 1.57
30 min
  furin cleavage Z-score: 0.743 (inactive)

## CAPSLKATCTAGNASASA [HC1265]
7.5 min
  furin cleavage Z-score: 0.563 (inactive)
15 min
  furin cleavage Z-score: 1.42
30 min
  furin cleavage Z-score: 0.215 (inactive)

## CATGPCTPLPAGNASASA [HC1194]
7.5 min
  furin cleavage Z-score: -0.592 (inactive)
15 min
  furin cleavage Z-score: -0.46 (inactive)
30 min
  furin cleavage Z-score: 0.602 (inactive)

## CADIINGLPVAGNASASA [HC658]
7.5 min
  furin cleavage Z-score: -0.191 (inactive)
15 min
  furin cleavage Z-score: -0.925 (inactive)
30 min
  furin cleavage Z-score: -0.966 (inactive)

## CAMEECSHHLAGNASASA [HC1735]
7.5 min
  furin cleavage Z-score: 0.695 (inactive)
15 min
  furin cleavage Z-score: -0.107 (inactive)
30 min
  furin cleavage Z-score: -0.123 (inactive)

## CAEKERSKRSAGNASASA [FS-1626]
7.5 min
  furin cleavage Z-score: 9.14 (active)
15 min
  furin cleavage Z-score: 7.38 (active)
30 min
  furin cleavage Z-score: 7.92 (active)

## CAELNRSKKDAGNASASA [FS-232]
7.5 min
  furin cleavage Z-score: 0.785 (inactive)
15 min
  furin cleavage Z-score: 0.28 (inactive)
30 min
  furin cleavage Z-score: 0.715 (inactive)

## CAELNRSKRSAGNASASA [FS-927]
7.5 min
  furin cleavage Z-score: 10.6 (active)
15 min
  furin cleavage Z-score: 9.86 (active)
30 min
  furin cleavage Z-score: 8.24 (active)

## CASSARNKRSAGNASASA [FS-94]
7.5 min
  furin cleavage Z-score: 11.8 (active)
15 min
  furin cleavage Z-score: 11.6 (active)
30 min
  furin cleavage Z-score: 8.13 (active)

## CASKERSKRSAGNASASA [FS-1568]
7.5 min
  furin cleavage Z-score: 12.6 (active)
15 min
  furin cleavage Z-score: 10.6 (active)
30 min
  furin cleavage Z-score: 9.24 (active)

— the supplement of paper PMC3545927
